# Measured values as given in PubChem BioAssay AID1259421 (Broad Institute, 2018).
# Where “and” joins values, the source holds several entries; their conditions need not be identical. Identical values can stand only once. Among all 6,400 compounds or so, about 610 (9.5%) were called active. Rule as the data show it: active = activity change below about -70%; inconclusive = no clear call, values can overlap the other calls; inactive = above that. For the sample, actives were picked, then their nearest neighbours and some compounds at random. The source holds several records for some structures; these can differ, active in one and inactive in another.
# Assay: Toxoplasma gondii ME49Luc growth in HeLa cells, luciferase, no IFN-y, primary screen (AID 1259421)
# Conditions: T. gondii ME49Luc in HeLa, 72 h, stronger effect = lower value, concentration not given here
row,Compound,"activity change, negative = inhibition"
1,O=C(O)C1=CC(O)C(O)[C@H](O)C1 (some centres undefined),-17.2% (inactive)
2,O=P(O)(O)OC[C@H]1OC(O)[C@H](O)[C@@H](O)[C@@H]1O (some centres undefined),7.08% (inactive)
3,O=c1c2c(c1=O)N(CCP(=O)(O)O)CCCN2,4.23% (inactive)
4,COc1ccc(NS(=O)(=O)c2ccc(I)cc2)cc1N1CCN(C)CC1,0.621% (inactive) and -5.09% (inactive)
5,O=C(O)c1ccc(OCCn2ccnc2)cc1,-29.3% (inactive)
6,O=C(O)c1cccnc1Nc1cccc(C(F)(F)F)c1,5.33% (inactive) and 7.04% (inactive)
7,C[C@]12CCC3c4ccc(OS(=O)(=O)O)cc4CCC3C1CC[C@H]2O (some centres undefined),-7.66% (inactive)
8,Cc1c(NC(=O)c2cc3c(s2)CCCC3)cccc1-c1cn(C)c(=O)c(Nc2ccc(C3C(=O)N(C)CCN3C)cc2)n1 (centres undefined),97.9% (inactive)
9,CSc1nc(NC2CCCC2)c([N+](=O)[O-])c(NC2CCCC2)n1,15.2% (inactive) and 17.7% (inactive)
10,C=CC(=O)Nc1cccc(OC)c1,7.29% (inactive)
11,O=C1NC(=O)c2cc(Nc3ccccc3)c(Nc3ccccc3)cc21,7.82% (inactive)
12,CCCCCCCCCCOc1cc2c(=O)c(C(=O)OCC)c[nH]c2cc1OCC,30.1% (inactive)
13,c1cnc2cc3c(cc2n1)C1CNCC3C1,5.57% (inactive)
14,Cc1nc(NC(=O)N2CCC[C@H]2C(N)=O)sc1-c1csc(C(C)(C)C)n1,17.5% (inactive)
15,Clc1ccc(CO/N=C(\Cn2ccnc2)c2ccc(Cl)cc2Cl)c(Cl)c1,-81.5% (active) and 40% (inactive)
16,O[n+]1ccccc1[S-].O[n+]1ccccc1[S-].[Zn+2],-66.7% (inactive)
17,Cc1cccn2c(=O)c(-c3nn[nH]n3)cnc12,0.433% (inactive)
18,Cc1nc(N)sc1-c1ccnc(Nc2ccc(N3CCOCC3)cc2)n1,-80.3% (active)
19,CCCCC(=O)O[C@H]1CC[C@H]2[C@@H]3CCc4cc(O)ccc4[C@H]3CC[C@]12C,-58.1% (inactive)
